Only some compounds are listed: those with a hit (about 4.9% of all), similar ones and a draw of the others.
tim23-1 inh: growth inhibitors of tim23-1 mutant yeast, primary screen, luminescence, uHTS | inhibition, % at 20 µM | hit rate 1.3% among 330,000 | AID 463212, 2010 | S. cerevisiae tim23-1 growth, BacTiter-Glo luminescence, 24 h;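 active = growth inhibition of the mutant yeast at or above 50%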;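 note: temperature-sensitive mutant grown at 25 °C; plate controls were DMSO-treated mutant yeast for no effect and medium wells lacking yeast for full effect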
NALP1 inh: NALP1 inflammasome inhibitors in reconstituted yeast, colorimetric, S. cerevisiae, triplicate retest. S. cerevisiae NALP1/ASC/caspase-1 growth, X-gal OD620, 72 h. inhibition, % at 10 µM. hit rate 0.61% among 280,000. AID 2071, 2009; in the data active = inhibition mostly above about 24%, no sharp cut-off; inactive = mostly below about 32%
NALP3 yeast inh: NALP3 inflammasome inhibitors in reconstituted yeast, primary screen, luminescence, uHTS; hit rate 0.39% among 330,000; inhibition, % at 10 µM; Yeast reconstituted NLRP3/ASC/caspase-1, beta-gal luminescence, 24 h; AID 2825, 2010;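 active = inhibition of 50% or more; inactive = inhibition below 50%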;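 note: plate controls were induced DMSO wells for no effect and uninduced yeast grown without galactose for full effect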
TIM10 inh: growth inhibitors of isogenic TIM10 control yeast, primary screen, counter-screen for tim10-1 yeast inhibitor project, luminescence, uHTS; S. cerevisiae TIM10 strain growth, BacTiter-Glo luminescence, 24 h; inhibition, % at 10 µM; hit rate 1.4% among 330,000;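 active = inhibition of 40% or more at the single tested concentration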;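 note: wild-type TIM10 isogenic control strain grown at permissive 25 °C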
SKKanGAS inh: S. pyogenes SKKanGAS growth inhibitors in kanamycin, primary screen, streptokinase expression inhibitor project, SKKanGAS strain, BacTiter-Glo luminescence; 6 h; inhibition, % at 7.5 µM; hit rate 1.3% among 300,000;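 active = mean replicate score, as percent of positive control median, at least 50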;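 note: strain carries kanamycin resistance gene driven by streptokinase promoter and grows in 40 µg/ml kanamycin; loss of luminescence reflects streptokinase promoter inhibition or plain growth inhibition; 0% = median of DMSO wells and 100% = positive control at its reference dose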
tim10-1 inh: growth inhibitors of tim10-1 mutant yeast, primary screen, luminescence, uHTS; AID 463190, 2010; S. cerevisiae tim10-1 ts strain growth, BacTiter-Glo, 24 h; inhibition, % at 20 µM; hit rate 2.2% among 330,000;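 active = inhibition of at least 40%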;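 note: mutant grown at 25 °C; 0% = DMSO wells with yeast and 100% = wells holding no yeast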
NALP3 yeast conf: NALP3 inhibitors retested in yeast, confirmation, luminescence, single concentration; shares compounds with NALP3 yeast inh; yeast expressing human NALP3; inhibition, % at 10 µM; hit rate 81% among 1,300; AID 435006, 2010; in the data active = inhibition above about 48%
Casp1-ASC yeast: CASP1-PYCARD signaling inhibition in yeast, confirmatory test, counterassay for NLRP3 inhibitor program, one-dose. shares compounds with NALP3 yeast inh. yeast expressing Caspase-1-ASC, luminescence counter screen. inhibition, % at 10 µM. hit rate 66% among 1,000. AID 488784, 2010
NALP3 retest: NALP3 inhibitors in yeast, repeat test, confirmation, luminescence, single concentration, retest. inhibition, % at 10 µM. hit rate 53% among 1,000. AID 488794, 2010. shares compounds with NALP3 yeast inh. yeast expressing human NALP3, luminescence read-out
tim10-1 confirm: growth inhibitors of tim10-1 mutant yeast, confirmation, single concentration, luminescence, S. cerevisiae | hit rate 56% among 7,400 | AID 463213, 2010 | inhibition, % at 20 µM | shares compounds with tim10-1 inh | S. cerevisiae tim10-1 ts strain growth, BacTiter-Glo, 24 h;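 active = inhibition of yeast growth at or above a set limit in either of two repeat tests at 20 µM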;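 note: tim10-1 mutant grown at permissive 25 °C to find synthetic lethal compounds; 0% = DMSO yeast wells and 100% = medium wells without yeast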
tim10 confirm: growth inhibitors of wild-type TIM10 yeast, confirmation, counter-screen for tim10-1 synthetic lethality project, single concentration, luminescence, S. cerevisiae; shares compounds with TIM10 inh; S. cerevisiae tim10 strain growth, BacTiter-Glo luminescence, 24 h; inhibition, % at 10 µM; hit rate 63% among 4,600; AID 463215, 2010;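 active = inhibition of yeast growth at or above a set limit in either of two replicates at 10 µM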;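 note: this counterscreen used the strain with wild-type TIM10; 0% = yeast with DMSO and 100% = medium wells lacking yeast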
tim23-1 confirm: tim23-1 mutant yeast growth inhibitors, confirmation, luminescence, single concentration; hit rate 83% among 4,400; S. cerevisiae tim23-1 growth, BacTiter-Glo luminescence, 24 h; inhibition, % at 20 µM; shares compounds with tim23-1 inh;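 active = inhibition above about 39% in either of two replicate wells at 20 µM, limit read from the data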;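 note: temperature-sensitive tim23-1 mutant grown at 25 °C; 0% = DMSO wells with yeast and 100% = medium wells without yeast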
Numbers without * were called inactive; · = no result shown. Cut-off read from the data, not from the text of the source, unless noted: active = inhibition above about 50%; inactive = the rest.

SMILES | tim23-1 inh | NALP1 inh | NALP3 yeast inh | TIM10 inh | SKKanGAS inh | tim10-1 inh | NALP3 yeast conf | Casp1-ASC yeast | NALP3 retest | tim23-1 confirm | others
CCC1Nc2ncnc(N3CCCCC3)c2N(Cc2ccc(Br)cc2)C1=O (stereo unspecified) | 33 | · | 22 | 26 | 3 | 23 | · | · | · | ·
COc1ccc(C(=O)NC(=S)NNC(=O)CNC(=O)C2CCCCC2)cc1 | -4 | 11 | 10 | 16 | 8 | 27 | · | · | · | ·
O=C(/C=C/c1ccco1)N1CCN(c2ccccc2)CC1 | -3 | 31 | 25 | 9 | -7 | 14 | · | · | · | ·
C=CCSc1nsc(NC(=O)Nc2ccc(F)cc2)n1 | 78* | 52 | 56* | 66* | 75* | 62* | 78* | 79* | 82* | 78* | tim10-1 confirm=74*;tim10 confirm=65*
CCOC(=O)C1=CNS(=O)(=O)NC1c1ccc(C)cc1 (stereo unspecified) | 36 | · | · | -4 | · | 17 | · | · | · | ·
Cn1cc(Br)c(C(=O)n2cc(Br)cn2)n1 | 10 | 1 | 12 | 4 | 0 | -6 | · | · | · | ·
Cc1ccc(C(=O)Nc2scc(-c3ccccc3)c2C(=O)O)cc1 | 86* | · | 79* | 82* | 34 | 85* | 78* | 86* | 82* | 87* | tim10-1 confirm=83*;tim10 confirm=91*
CCOC(=O)c1nc(NCc2ccccc2)sc1C | 32 | -2 | 8 | 19 | -3 | 13 | · | · | · | ·
COc1cccc(C(C[N+](=O)[O-])c2c(C)[nH]n(-c3ccccc3)c2=O)c1 (stereo unspecified) | 27 | 85* | 52* | 62* | 7 | 51* | 58* | 21 | 22 | · | tim10-1 confirm=64*;tim10 confirm=89*
O=C(Sc1cccc2cccnc12)c1ccccc1Br | 89* | 29 | 66* | 53* | 67* | 56* | 64* | · | · | 67* | tim10-1 confirm=72*;tim10 confirm=74*
Clc1ccc(OCc2nnnn2-c2ccccc2)cc1 | 30 | -35 | -114 | 7 | 5 | 39 | -41 | · | · | ·
CC(NC(=O)Nc1ccc(F)cc1)c1ccc2c(c1)OCO2 (stereo unspecified) | -2 | 4 | 7 | 7 | 27 | -8 | · | · | · | ·
c1ccc(OCc2nnnn2-c2ccccc2)cc1 | 13 | -25 | -105 | -11 | -4 | 27 | -66 | -20 | -36 | ·
COc1ccc(/C=C/C(=O)c2ccccc2O)cc1 | 32 | 32 | 20 | 13 | 8 | 20 | · | · | · | ·
COc1ccc(C(=O)CC(=O)Nc2ccc([N+](=O)[O-])cc2)cc1 | 64* | -8 | 67* | 35 | 4 | 13 | 75* | 78* | 82* | 74*
COc1ccc(CCN2C(=O)N[C@@H](CCC(=O)O)C2=O)cc1 | 1 | 1 | 16 | -4 | 7 | 0 | · | · | · | ·
Nc1ccc(C(=O)c2cccs2)cn1 | -2 | 15 | 5 | 2 | -7 | -16 | · | · | · | ·
CCCCCCCCCCCCCCCC[n+]1ccc(/C=N/O)cc1 | 51* | 50* | 56* | 50* | · | 15 | 36 | · | · | 49* | tim10 confirm=23
CCn1c(O)c(/C=C2\C=NN=C2c2ccccc2)sc1=S | 50* | · | 16 | 33 | -9 | 51* | · | · | · | 54* | tim10-1 confirm=32*
N#C/C(=C/c1cccs1)c1nc2ccccc2[nH]1 | 34 | 63 | 80* | 50* | 2 | -5 | 70* | 84* | 88* | · | tim10 confirm=-35
CCCCc1cc(O)c(CCCC)c(O)c1 | 53* | 16 | 51* | -3 | 14 | 35 | 62* | 34 | 50 | 42*
Cc1ccc(NC(=O)CC(=O)Nc2ccc(C)cc2C)c(C)c1 | 4 | -2 | 24 | 6 | -4 | -7 | · | · | · | ·
CCOc1ccc(S(=O)(=O)N2Cc3ccccc3CC2C(=O)O)cc1 (stereo unspecified) | -2 | · | -11 | -18 | -5 | -14 | · | · | · | ·
Cc1ccc(C(=O)Cn2cnc3ccccc3c2=O)cc1C | 33 | 9 | 63* | 53* | -2 | -6 | 78* | 55* | 54* | · | tim10 confirm=34*
CC1CCN(c2cc(C#N)c(C#N)cc2[N+](=O)[O-])CC1 | -12 | 18 | 17 | 3 | 10 | 14 | · | · | · | ·
SMILES | tim23-1 inh | NALP1 inh | NALP3 yeast inh | TIM10 inh | SKKanGAS inh | tim10-1 inh | NALP3 yeast conf | Casp1-ASC yeast | NALP3 retest | tim23-1 confirm | others
O=C(Nc1ccc2oc(-c3ccncc3)nc2c1)c1cccs1 | 40 | 7 | 59* | 53* | -7 | -6 | 84* | 66* | 66* | · | tim10 confirm=51*
NC(=O)NC(=O)Nc1ccccc1Cl | -4 | 18 | 0 | 5 | -6 | 7 | · | · | · | ·
C[C@H](CO)N1C[C@H](C)[C@@H](CN(C)S(C)(=O)=O)Oc2ccc(NS(=O)(=O)c3cn(C)cn3)cc2C1=O | 12 | · | -1 | -7 | · | 2 | · | · | · | ·
O=C(Nc1ccc2c(c1)ncn2C1CCCCC1)c1ccco1 | 51* | -4 | 53* | 66* | -4 | 36 | 70* | 55* | 52* | 77* | tim10 confirm=53*
COc1cccc(C(CNc2ccc(S(=O)(=O)N3CCN(C)CC3)cc2[N+](=O)[O-])N(C)C)c1 (stereo unspecified) | 15 | · | 18 | 16 | · | 24 | · | · | · | ·
COc1ccc(N(CC(=O)Nc2cc(Cl)ccc2OC)C2=NC3CS(=O)(=O)CC3S2)cc1 (stereo unspecified) | 9 | 8 | 16 | -1 | 8 | 8 | · | · | · | ·
c1nc(Nc2ccc(N3CCOCC3)cc2)c2ccsc2n1 | 7 | 9 | 12 | -15 | -5 | 8 | · | · | · | ·
C#CCOCCOCCOCCNc1nc(N2CCN(C(=O)C([C@@H](C)O)n3cc([C@@H](N)CCCCN)nn3)CC2)nc(N2CCN(C(=O)[C@H](CCCN=C(N)N)n3cc(C(N)[C@@H](C)CC)nn3)CC2)n1 (stereo partly specified) | 7 | · | 8 | 0 | · | 6 | · | · | · | ·

Bioassay records deposited in PubChem by several laboratories.
